Measured values from PubChem BioAssay AID1159580 (chemical genetic matrix, 2015).
Where “and” joins values, the source holds several entries; their conditions need not be identical. Equal values may be shown once. In all, about 5,500 compounds went through this assay and about 2,000 (36%) were called active. Inconclusive results (about 18%) are left out. The list shows a part of the results. Values without a mark were called inactive. Cut-off read from the data, not from the text of the source: active = normalized growth mostly below about 0.91 (no sharp cut-off); inconclusive = no clear call, values can overlap the other calls; inactive = mostly above about 0.92.

Assay: chemical genetic growth profiling, strain panel (AID 1159580);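 note: tested at 20 µM; growth read once vehicle control cultures reached saturation at 30 °C; 1 = growth at the plate median or of vehicle wells; lower values mean less growth of the strain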
Details: S. cerevisiae deletion strains, growth OD

CC(C)N(CCC(C(N)=O)(c1ccccc1)c1ccccn1)C(C)C (stereo not drawn)
normalized growth (locus YAL013W, strain DEP1, active compounds read low): 0.959 | normalized growth (locus YAL021C, strain ccr4, active compounds read low): 0.0708 (active) | normalized growth (locus YAL026C, strain drs2, active compounds read low): 0.0629 (active) | normalized growth (locus YAL030W, strain snc1, active compounds read low): 0.233 (active) | normalized growth (locus YAL040C, strain CLN3, active compounds read low): 0.969 and 1.02 | normalized growth (locus YBL061C, strain skt5, active compounds read low): 0.15 (active) | normalized growth (locus YBR009C, strain hhf1, active compounds read low): 0.103 (active) | normalized growth (locus YBR021W, strain FUR4, active compounds read low): 0.984 | normalized growth (locus YBR023C, strain chs3, active compounds read low): 0.171 (active) | normalized growth (locus YBR171W, strain sec66, active compounds read low): 0.0831 (active) | normalized growth (locus YBR229C, strain ROT2, active compounds read low): 0.998 | normalized growth (locus YBR231C, strain swc5, active compounds read low): 0.0926 (active) | normalized growth (locus YBR279W, strain paf1, active compounds read low): 0.0794 (active) | normalized growth (locus YCL011C, strain gbp2, active compounds read low): 0.062 (active) | normalized growth (locus YCL016C, strain dcc1, active compounds read low): 0.251 (active) | normalized growth (locus YCL029C, strain bik1, active compounds read low): 0.963 | normalized growth (locus YCL061C, strain MRC1 (second series), active compounds read low): 0.993 and 1.01 | normalized growth (locus YCL061C, strain MRC1, active compounds read low): 0.0703 (active) | normalized growth (locus YCL069W, strain vba3, active compounds read low): 0.0939 (active) | normalized growth (locus YCR088W, strain abp1, active compounds read low): 0.0673 (active) | normalized growth (locus YDL005C, strain med2, active compounds read low): 0.937 | normalized growth (locus YDL035C, strain GPR1, active compounds read low): 1.04 | normalized growth (locus YDL040C, strain nat1, active compounds read low): 0.471 (active) | normalized growth (locus YDL074C, strain BRE1, active compounds read low): 0.976 | normalized growth (locus YDL101C, strain DUN1, active compounds read low): 0.988 | normalized growth (locus YDL185W, strain tfp1, active compounds read low): 0.971 | normalized growth (locus YDL192W, strain arf1, active compounds read low): 0.995 | normalized growth (locus YDR001C, strain nth1, active compounds read low): 0.0635 (active) | normalized growth (locus YDR069C, strain doa4, active compounds read low): 0.0647 (active) | normalized growth (locus YDR101C, strain arx1, active compounds read low): 0.983 | normalized growth (locus YDR137W, strain rgp1, active compounds read low): 0.0968 (active) | normalized growth (locus YDR150W, strain NUM1, active compounds read low): 0.989 and 1 and 1.01 | normalized growth (locus YDR159W, strain sac3, active compounds read low): 0.388 (active) | normalized growth (locus YDR162C, strain NBP2, active compounds read low): 1.01 | normalized growth (locus YDR195W, strain ref2): 0.12 (active) | normalized growth (locus YDR297W, strain sur2, active compounds read low): 0.0705 (active) | normalized growth (locus YDR318W, strain mcm21, active compounds read low): 0.998 | normalized growth (locus YDR334W, strain swr1, active compounds read low): 0.0666 (active) | normalized growth (locus YDR335W, strain msn5, active compounds read low): 0.0613 (active) | normalized growth (locus YDR363W, strain ESC2, active compounds read low): 0.982 and 0.999 | normalized growth (locus YDR388W, active compounds read low): 0.99 | normalized growth (locus YDR392W, strain spt3, active compounds read low): 0.112 (active) | normalized growth (locus YDR502C, strain sam2, active compounds read low): 0.992 | normalized growth (locus YEL003W, strain gim4, active compounds read low): 0.0565 (active) | normalized growth (locus YEL037C, strain rad23, active compounds read low): 0.0584 (active) | normalized growth (locus YEL061C, strain CIN8 (second series), active compounds read low): 0.0634 (active) | normalized growth (locus YEL061C, strain CIN8, active compounds read low): 0.996 | normalized growth (locus YER002W, strain NOP16, active compounds read low): 0.995 and 1 | normalized growth (locus YER015W, strain faa2, active compounds read low): 0.0627 (active) | normalized growth (locus YER016W, strain bim1, active compounds read low): 0.0943 (active) | normalized growth (locus YER110C, active compounds read low): 0.977 | normalized growth (locus YER111C, strain swi4, active compounds read low): 0.082 (active) | normalized growth (locus YER155C, strain BEM2 (second series), active compounds read low): 0.1 (active) | normalized growth (locus YER155C, strain BEM2, active compounds read low): 0.989 | normalized growth (locus YER167W, strain BCK2, active compounds read low): 0.986 | normalized growth (locus YFR010W, strain ubp6, active compounds read low): 0.0698 (active) | normalized growth (locus YGL078C, strain dbp3, active compounds read low): 0.99 | normalized growth (locus YGL086W, strain mad1, active compounds read low): 1 | normalized growth (locus YGL167C, strain pmr1, active compounds read low): 0.563 (active) | normalized growth (locus YGL173C, strain kem1, active compounds read low): 0.114 (active) | normalized growth (locus YGL227W, strain vid30, active compounds read low): 0.0631 (active) | normalized growth (locus YGL240W, strain doc1, active compounds read low): 0.129 (active) | normalized growth (locus YGL248W, strain PDE1, active compounds read low): 0.98 | normalized growth (locus YGL253W, strain hxk2, active compounds read low): 0.0581 (active) | normalized growth (locus YGR078C, strain PAC10, active compounds read low): 0.99 and 1.04 | normalized growth (locus YGR135W, strain pre9, active compounds read low): 0.952 | normalized growth (locus YGR252W, strain gcn5, active compounds read low): 0.997 | normalized growth (locus YHR013C, strain ard1, active compounds read low): 0.114 (active) | normalized growth (locus YHR027C, strain rpn1, active compounds read low): 0.0639 (active) | normalized growth (locus YHR030C, strain SLT2, active compounds read low): 0.997 and 1 | normalized growth (locus YHR079C, strain IRE1 (second series), active compounds read low): 0.995 | normalized growth (locus YHR079C, strain IRE1, active compounds read low): 0.968 | normalized growth (locus YHR094C, strain hxt1, active compounds read low): 0.976 | normalized growth (locus YHR129C, strain ARP1, active compounds read low): 0.999 | normalized growth (locus YHR142W, strain chs7, active compounds read low): 0.0788 (active) | normalized growth (locus YHR200W, strain rpn10, active compounds read low): 0.999 | normalized growth (locus YIL066C, strain RNR3, active compounds read low): 0.992 | normalized growth (locus YIL073C, strain SPO22, active compounds read low): 0.912 | normalized growth (locus YIL125W, strain kgd1, active compounds read low): 1 | normalized growth (locus YIR030C, strain dcg1, active compounds read low): 0.973 | normalized growth (locus YJL092W, strain hpr5, active compounds read low): 0.0644 (active) | normalized growth (locus YJL095W, strain BCK1 (second series), active compounds read low): 0.17 (active) | normalized growth (locus YJL095W, strain BCK1, active compounds read low): 0.966 and 1.01 | normalized growth (locus YJL115W, strain asf1, active compounds read low): 0.0925 (active) | normalized growth (locus YJL129C, strain trk1, active compounds read low): 0.0869 (active) | normalized growth (locus YJL134W, strain LCB3, active compounds read low): 0.998 | normalized growth (locus YJL154C, strain vps35, active compounds read low): 0.0659 (active) | normalized growth (locus YJL164C, strain tpk1, active compounds read low): 0.13 (active) | normalized growth (locus YJL166W, strain qcr8, active compounds read low): 0.0729 (active) | normalized growth (locus YJL168C, strain set2, active compounds read low): 0.996 | normalized growth (locus YJL187C, strain SWE1 (second series), active compounds read low): 0.977 | normalized growth (locus YJL187C, strain SWE1, active compounds read low): 0.468 (active) | normalized growth (locus YJR043C, strain POL32, active compounds read low): 1.05
